Hits are enriched below; roughly 3.4% of the tested compounds scored in any of these assays.
MITF act: increases MITF-driven TRPM1 promoter luciferase signal | activation, % at 12.5 µM | 300,000 tested, 0.75% active | SK-MEL-5 TRPM1-promoter luciferase, 24 h; % of positive control, neutral wells = 0;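 active means mean activation of at least 80% with every replicate also reaching 80%; inconclusive means mean reaches 80% but some replicate falls short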
miR-122 sensor: inhibitors of miR-122 in Huh7 cells | Huh7 miR-122 Renilla luciferase sensor, 48 h; neutral wells = 0, positive control = 100 | activation (reporter increase), % at 12.5 µM | 340,000 tested, 0.3% active;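 active means mean replicate activation score at least 90 and every replicate individually at or above 90; inconclusive means only one of the two criteria met; inactive means neither criterion met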;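 further: higher luciferase means less miR-122 activity so hits act as miR-122 inhibitors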
esBAF inh: inhibitors of esBAF chromatin remodeling in mouse ES cells. 350,000 tested, 2% active. Bmi1-luciferase knock-in reporter, 24 h; 100% = twice the neutral-well signal. reporter increase, % at 12.5 µM; in the data active means activation above about 40%; inconclusive means no clear call, values can overlap the other calls;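 further: a rise in the Bmi1 reporter signal indicates esBAF inhibition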
Wnt bcat act: Wnt/beta-catenin pathway activation; 300,000 tested, 1.2% active; activation, % at 9.35 µM; Wnt/beta-catenin reporter cell assay, activator, plate reader; in the data active means activation above about 30%, passing the limit was not always enough; inconclusive means no clear call, values can overlap the other calls
Env fusion inh: HIV envelope-mediated fusion inhibition; inhibition, % at 12.3 µM; AID 651610; HeLa-JRFL Env/CEM21 cell fusion, luciferase; 360,000 tested, 1.1% active;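 active means mean replicate inhibition score of at least 50 and every replicate individually at or above 50; inconclusive means only one of the two criteria met; inactive means mean below 50 and not all replicates reaching 50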
A number is an active result; – = inactive; ? = inconclusive; · = no result given; [ ] = another dose, or the depositor's remark.

SMILES	MITF act	miR-122 sensor	esBAF inh	Wnt bcat act	Env fusion inh
CCOC(=O)C(c1nc2ccccc2[nH]1)n1c(-c2ccccn2)nc2ccccc21 (configuration not stated)	·	–	49	–	·
Cc1ccc(N2CN(CCC3=CCCCC3)CNC2=S)cc1	·	–	–	49	–
C[C@H]1CN([C@@H](C)CO)C(=O)c2cccc(NC(=O)c3cnccn3)c2O[C@H]1CN(C)C(=O)NC1CCCCC1	·	–	–	·	–
Cc1cnc(C(=O)Nc2nnc(C(C)C)s2)cn1	·	–	–	32.2	–
COc1ccccc1CNC(=O)C[C@@H]1C[C@H]2c3cc(NS(=O)(=O)c4ccc(F)cc4)ccc3O[C@H]2[C@H](CO)O1	·	–	–	·	–
CCCc1cc(=O)n2[nH]c(-c3cccc(Br)c3)cc2n1	·	·	51.9	–	–
Cc1ccc(S(=O)(=O)Nc2ccc3c(c2)C(=O)N([C@@H](C)CO)C[C@@H](C)[C@@H](CN(C)C)O3)cc1	·	–	–	·	·
Cc1c(C(=O)Nc2ccc3c(c2)CCC3)cccc1[N+](=O)[O-]	92	–	82	–	·
C[C@H](CO)N1C[C@H](C)[C@@H](CN(C)C(=O)Nc2cccc3ccccc23)Oc2ccc(NC(=O)Nc3ccc(C(F)(F)F)cc3)cc2CC1=O	·	–	–	·	–
O=C(CNC(=O)c1ccco1)N/N=C/c1ccccc1[N+](=O)[O-]	–	·	·	–	–
Cc1cccc(-c2ccc([C@H]3[C@H]4CN(C(=O)c5ccc6c(c5)OCO6)CCCCN4[C@H]3CO)cc2)c1	·	–	–	·	·
O=C(C[C@H]1C[C@@H]2c3cc(NS(=O)(=O)c4ccc(F)cc4)ccc3O[C@@H]2[C@H](CO)O1)NCc1ccc(Cl)cc1	·	–	–	·	86.3[16.7 µM]
Cc1ccc(NC(=O)C(=O)c2c(-c3ccccc3)cc3ccccn23)cc1S(=O)(=O)N1CCOCC1	·	247	–	·	–
Cc1ccc(S(=O)(=O)N(C)C[C@H]2Oc3cc(C#Cc4ccncc4)ccc3S(=O)(=O)N([C@@H](C)CO)C[C@H]2C)cc1	·	–	–	·	·
CC(=O)c1ccc(NC(=O)c2ccc3snnc3c2)cc1	84.8	·	62.9	–	–
COC(=O)CNc1c(-c2ccccn2)nc2ccc(Br)cn12	·	–	–	40	–
N#CC(C#N)=C(Nc1ccc(F)cc1)SCc1cccc(F)c1	–	·	·	·	61.1
N#Cc1nc(-c2ccc(OCc3ccccc3)cc2)oc1NCc1ccco1	–	·	–	·	·
O=C(C[C@H]1CC[C@H](NS(=O)(=O)c2cccc(F)c2)[C@@H](CO)O1)N1CCCCC1	·	·	–	·	–
COC(=O)c1c(C)oc(C)c1S(=O)(=O)NCC1CC1	–	97	–	–	–
C/C(=N\NC(=O)c1cccnc1)c1ccc(Br)cc1	·	·	–	–	–
O=C(C[C@@H]1CC[C@@H]2[C@H](COC[C@H](O)CN2Cc2ccccc2F)O1)N[C@@H]1CCN(Cc2ccccc2)C1	·	–	–	·	·
COCCNC(=O)C[C@H]1CC[C@@H]2[C@H](COC[C@@H](O)CN2C(=O)Nc2ccc3c(c2)OCO3)O1	·	–	–	·	–
C[C@@H]1CN([C@@H](C)CO)C(=O)c2cc(NC(=O)NC3CCCCC3)ccc2O[C@@H](C)CCCCO[C@@H]1CN(C)S(=O)(=O)c1cccs1	·	–	–	·	–
Cc1ccc(Cl)cc1NC1=C/C(=N\S(=O)(=O)c2cccs2)c2ccccc2C1=O	–	–	–	–	112.3
SMILES	MITF act	miR-122 sensor	esBAF inh	Wnt bcat act	Env fusion inh
Cc1cc(C)c(N=Cc2c(O)c3ccccc3oc2=O)c(C)c1	–	–	57	–	–
CC(C)NC(=O)Nc1ccc2c(c1)C(=O)N([C@H](C)CO)C[C@H](C)[C@@H](CN(C)S(=O)(=O)c1cccs1)OCCCC[C@H](C)O2	·	–	–	·	–
Oc1c(C=Nc2cccnc2)sc2ccccc12	–	–	·	·	·
C[C@H]1CN([C@@H](C)CO)C(=O)Cc2cc(NC(=O)Cc3cn(C)c4ccccc34)ccc2O[C@H]1CN(C)C(=O)Nc1ccccc1	·	–	–	·	–
O=C(/C=C/Nc1ccc(F)c(Cl)c1)c1ccco1	–	–	·	·	·
CC[C@@]12C(=O)N(c3cccc(F)c3)C(=O)N1[C@H](c1ccc(Br)cc1)[C@@H]1C(=O)N(C(C)(C)C)C(=O)[C@@H]12	–	–	–	–	98
Cc1ccc(NC(=O)C2C3/C=C\CCCCC32)cc1 (configuration not stated)	94	–	·	–	–
CCOc1ccc(NC(=O)c2ccc(CC)s2)c([N+](=O)[O-])c1	–	–	50	–	–
CC[C@]12c3[nH]c4ccccc4c3CCN1C(=O)C(CC(=O)NCc1ccco1)C[C@@H]2C(=O)N1CCN(C(=O)C2CC2)CC1 (some centres not stated)	–	–	–	–	–
Cn1c(SCC(=O)c2ccccc2)nnc1-c1ccc(O)cc1	–	–	–	64	–
CC[C@]12c3[nH]c4ccccc4c3CCN1C(=O)C(CC(=O)NCc1ccc(OC)c(OC)c1)C[C@@H]2C(=O)N1CCN(C(=O)C2CC2)CC1 (some centres not stated)	–	–	–	–	61
